TrxR1 substrate: qHTS Assay for Substrates of Mammalian Selenoprotein Thioredoxin Reductase 1 (TrxR1): qHTS | AID 588456, 2011 | Potency, µM (top dose mostly 114 µM), without a hit: top-dose activity change, negative = substrate turnover | 390,000 compounds, 0.01% hits | purified TrxR1 substrate turnover, NADPH consumption readout; further: on the % scale 0 is the no-effect control and ±100 the full control effect; nearly all actives have a fitted effect of over 50% in size
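Rat TrxR1, dispensed at 90 nM, was prereduced with 400 uM NADPH (final) for 5 min at ~22 deg C, then incubated with compound 15 min before 400 uM selenite. A first-read NADPH fluorescence drop versus no-compound background flagged substrates.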
mIDH1 inhibitor: qHTS for Inhibitors of mutant isocitrate dehydrogenase 1 (IDH1): qHTS | Isocitrate dehydrogenase [NADP] cytoplasmic (Homo sapiens), O75874 | IDH1-R132H enzyme, NADPH consumption, diaphorase/resazurin fluorescence | Potency, µM (series often up to 76.6 µM), without a hit: at the top dose activity change, negative = inhibition, actives largely listed as inhibitors | 390,000 compounds, 0.093% hits; further: on the % scale 0 is the no-effect control and ±100 the full control effect; nearly all actives have a fitted effect of over 65% in size
Target sequence (O75874 whole entry R132H, stated change not applied): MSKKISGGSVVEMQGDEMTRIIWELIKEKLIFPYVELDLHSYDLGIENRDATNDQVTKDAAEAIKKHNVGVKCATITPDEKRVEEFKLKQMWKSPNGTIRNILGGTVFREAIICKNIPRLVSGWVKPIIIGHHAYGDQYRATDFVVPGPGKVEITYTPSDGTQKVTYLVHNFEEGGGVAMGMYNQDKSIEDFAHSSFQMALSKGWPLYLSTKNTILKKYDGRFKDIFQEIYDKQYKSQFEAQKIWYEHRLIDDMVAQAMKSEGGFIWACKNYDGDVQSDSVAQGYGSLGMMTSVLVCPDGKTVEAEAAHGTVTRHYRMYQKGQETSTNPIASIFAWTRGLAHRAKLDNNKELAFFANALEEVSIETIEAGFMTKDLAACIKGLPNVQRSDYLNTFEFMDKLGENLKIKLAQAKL
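IDH1-R132H (0.5 ug/mL dispensed) in pH 7.5 Tris buffer was preincubated 30 min with compound, then given a substrate mix of 0.016 mM NADPH and 2 mM alpha-KG for 80 min at room temperature; remaining NADPH was read by diaphorase/resazurin fluorescence.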
Glioma ERSR ind: qHTS for Inducers of the Endoplasmic Reticulum Stress Response (ERSR) in Human Glioma: qHTS | U87-MG GRP78 promoter luciferase reporter, 16 h | Potency, µM, for inactives: at the highest dose activation, actives largely listed as activators | 420,000 compounds, 0.02% hits; further: series mostly up to about 76 µM; % of control where 0% means no effect; nearly all actives have a fitted effect of over 35% in size
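ERSR induction read as luciferase luminescence (Bright-Glo, 10 min at room temperature) in stably transfected human U87-MG glioma cells exposed to compounds for 16 h, using GRP78 as sensor.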
Apoferritin bind: qHTS Assay for Identification of Novel General Anesthetics | AID 485281, 2010 | Ferritin light chain (Equus caballus), P02791 | apoferritin/1-aminoanthracene competitive binding, fluorescence | 350,000 compounds, 0.074% hits | Potency, µM (highest dose often 77.5 µM), inactives show top-dose activity change, negative = displacement, hits mostly inhibitors; further: on the % scale 0 is the no-effect control and ±100 the full control effect; nearly all actives have a fitted effect of over 20% in size
Target sequence (P02791 2-175 limits assumed): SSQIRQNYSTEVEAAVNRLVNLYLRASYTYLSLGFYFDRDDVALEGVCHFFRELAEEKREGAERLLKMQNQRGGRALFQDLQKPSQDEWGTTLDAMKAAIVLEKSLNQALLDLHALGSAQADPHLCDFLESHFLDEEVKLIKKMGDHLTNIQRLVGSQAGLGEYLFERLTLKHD
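Probe: 1-aminoanthracene (50% saturated, PBS). Protein: horse-spleen apoferritin, 10 uM. Incubation: 10 min, room temperature. Detection: 380 nm excitation, 535 nm emission. Analysis: normalized response, four-parameter Hill.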
ALOX12 inh: Primary qHTS assay for inhibitors of human arachidonate 12S-lipoxygenase (ALOX12): Round 2; Polyunsaturated fatty acid lipoxygenase ALOX12 (Homo sapiens), P18054; purified 12hLO, xylenol orange hydroperoxide absorbance; Potency, µM (top dose mostly 108 µM), for the others: top-dose activity change, negative = inhibition, hits mostly inhibitors; 580,000 compounds, 1.1% hits; AID 1671190, 2021; further: on the % scale 0 is the no-effect control and ±100 the full control effect
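Hydroperoxide product was detected by ferrous iron/xylenol orange as the 573 to 405 nm absorbance ratio. Arachidonic acid at 40 uM (final) was turned over for 30 min at room temperature by 150 nM human 12hLO, pH 7.0 Hepes buffer, after 15 min compound preincubation.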
rTrxR1 inhibitor: qHTS Assay for Inhibitors of Mammalian Selenoprotein Thioredoxin Reductase 1 (TrxR1): qHTS; Thioredoxin reductase 1, cytoplasmic (Rattus norvegicus), O89049; recombinant rTrxR1, NADPH fluorescence consumption, selenite substrate; Potency, µM (doses to about 114 µM), for the others: at the top dose activity change, negative = inhibition, actives largely listed as inhibitors; 390,000 compounds, 1% hits; AID 588453, 2011; further: on the % scale 0 is the no-effect control and ±100 the full control effect; nearly all actives have a fitted effect of over 65% in size
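Rat TrxR1 (90 nM in the dispensed reagent) was pre-reduced with 400 uM NADPH for 5 min at room temperature, then incubated with compound for 15 min. After 400 uM selenite was added, NADPH fluorescence (Ex 340/Em 450 nm) was followed for 8 min.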
* marks the source's active call; other numbers are inactive results; ? = inconclusive; / = not tested or not shown; [ ] = another dose, or the depositor's remark. Rows were chosen to be rich in hits. Some 1.7% of all compounds tested hit in one or more screens of this group. The call rests on the fitted dose curve; in most records, active means well fitted curve in the direction sought with a large enough effect; inconclusive means small, poorly fitted or top-dose-only effect, or another doubt; inactive means no such curve, though single readings can be large; an effect the other way counts as inactive or inconclusive. Potency means the concentration at half of the fitted maximal effect.

SMILES	TrxR1 substrate	mIDH1 inhibitor	Glioma ERSR ind	Apoferritin bind	ALOX12 inh	rTrxR1 inhibitor
CC(C)=CCC/C(C)=C/CO/N=C1/C[C@@H](O)[C@@H](O)[C@@H]2[C@@H]3C(=O)N(C4CCCCC4)C(=O)[C@H]3CC[C@@H]12	/	/	-2%	-7%[15.3 µM]	/	/
Cc1nn(-c2ccc(C(C)C)cc2)c(C)c1[C@@H]1C=C[C@@H](NC(=O)NC(C)C)C1	/	/	/	/	14%[176 µM]	/
Cc1ccccc1CN1C(=O)CS/C1=N/N=C/c1ccco1	-5%	9%	-2%	-9%	40µM*	?
CN(CCO)C(=O)c1cc(-c2ccc(Cl)cc2)nc2ccccc12	/	/	/	/	20%	/
O=C(c1ccccc1)c1ccc(OCC(O)CNCc2ccc(Cl)cc2)cc1 (centres undefined)	-3%	-6%	-7%	-18%	7.1µM*	36%
COc1ccc(S(=O)(=O)N2CCCC(c3nn[nH]n3)C2)cc1 (centres undefined)	/	/	/	/	1%	/
COc1ccc(Cl)cc1-c1nc(SCC(=O)NC(C)(C#N)C(C)C)n[nH]1 (centres undefined)	/	/	/	/	0%	/
Cc1ccc(Cl)cc1NC(=O)c1nc2ccccc2nc1N1CCCC1	/	/	/	/	-2%	/
CC[Si](C)(CC)COC(=O)CCC[N+](C)(C)C	/	/	/	/	28µM*	/
O=C(O)c1cc(-c2ccc(/C=C3/SC(=S)N(Cc4ccccc4)C3=O)o2)ccc1Cl	8%[57.1 µM]	-27%	0%	-1%	13µM*	-39%
O=C(N1CCCC1)N1CCN(c2ccc(Cl)nn2)C(=O)C1	/	/	/	/	0%[6.33 µM]	/
Cc1nc(NS(=O)(=O)c2ccccc2)sc1NC(=O)Nc1ccccc1	-11%	-5%	-5%	-9%	?	-33%
COc1ccc(-c2onc3ccc(C(=O)/C=C/N(C)C)cc23)cc1	-7%	8%	3%	8%	35µM*	-24%
Cc1sc(NC(=O)C2CCCC2)c(C#N)c1C	-1%	3%	-2%	-8%	?	-6%
O=C(CSc1nnc(-c2ccncc2)n1Cc1ccco1)c1ccc(Cl)cc1	8%	2%	18%	4%	275%	32µM*
COc1ccc(Br)cc1C[N+]1(C)CCCCC1	/	/	/	/	16µM*	/
O=C1C=CC(=O)N1	6%	-3%	-12%	/	4%	2µM*
Cc1nc([N+](=O)[O-])c(Br)n1CC(=O)c1ccc(Cl)cc1	11%[57.1 µM]	-2%	-15%	-21%	5%	2.5µM*
Cc1cc(C)c2c(CC(=O)O)c(C)[nH]c2c1	7%[57.1 µM]	0%	-3%	-8%	50µM*	-27%
COC[C@@H]1CN(S(=O)(=O)c2ccc3c(c2)CCCC3)C[C@H]1C(N)=O	/	/	/	/	1%	/
Cn1ccc(=S)c2ccccc21	-4%	16%	-5%	-15%	0%	22µM*
CNC(=O)C1(N2CCC[C@H]2C(=O)NCC2CC2)COC1	/	/	/	/	8%[176 µM]	/
COc1ccc(-c2noc(Nc3ccc(OC)c(OC)c3)n2)cc1	/	/	/	/	-7%	/
Cc1ccc(C(=O)NC(=C(Cl)Cl)S(=O)(=O)c2ccc(Cl)cc2)cc1	-11%	3%	-13%	?	?	32µM*
O=C(C1=C(O)C(=O)N(CCN2CCOCC2)C1c1cccs1)c1cc2ccccc2o1 (centres undefined)	-1%	2%	7%	/	7.1µM*	56µM*
SMILES	TrxR1 substrate	mIDH1 inhibitor	Glioma ERSR ind	Apoferritin bind	ALOX12 inh	rTrxR1 inhibitor
CC(C)N1CCN(C(=O)c2cc3cn(C4CC4)cc3s2)CC1	/	/	/	/	18%	/
CCOC(=O)c1ccc(NC(=O)CC2SC(=NC)N(C)C2=O)cc1 (centres undefined)	1%	0%	-2%	1%	-10%	8%
CC(C)c1ccc(S(=O)(=O)/N=C2\C=C(NS(=O)(=O)c3ccccc3)C(=O)c3ccccc32)cc1	-5%	24%	3%	1%	35µM*	?
Cc1cccc(C)c1NC(=O)Cn1nc(C)c2sc3ccccc3c2c1=O	-2%	-6%	-3%	-11%	-24%	0%
Cc1cc2nc(-c3cccnc3SCC(=O)NCc3ccco3)[nH]c2cc1C	73%	3%	0%	62%	?	-14%
CS(=O)(=O)c1ccc(OCC2(CNC(=O)C3CCC3)C[C@@H](O)[C@@H](O)C2)cc1 (some centres undefined)	/	/	/	/	79%[176 µM]	/
COC(=O)COc1ccc2c(=O)c(-c3ccccc3)c(C)oc2c1	/	/	/	/	-3%	/
CC(C)(C)OC(=O)N1CCCC1C(=O)NCc1cccc(Cl)c1 (centres undefined)	/	/	/	/	-2%	/
CCCOc1ccc(N2C(=O)CC(SCCN)C2=O)cc1 (centres undefined)	0%	6%	-4%	8%	-19%	79µM*
COCC(=O)Nc1nc2ccccc2s1	0%	2%	-3%	-3%	-24%	-5%
Cc1cccn2c(=O)c3cc(C#N)c(=NC(=O)c4ccco4)n(Cc4ccco4)c3nc12	29%	-25%	-4%	36%	?	2%
Cc1cc(C)c2[nH]c(=O)c(C(c3nnnn3C(C)(C)C)N3CCN(C(=O)c4ccco4)CC3)cc2c1 (centres undefined)	18%	5%	-8%	-14%	-26%	16µM*
O=c1c(C(c2c(O)nc3n(c2=O)CCS3)c2cccc3ccccc23)c(O)nc2n1CCS2	-8%	6%	-3%	-4%	32µM*	11µM*
CCCCOc1cccc(C(=O)Nc2cc3nn(-c4ccc(F)cc4)nc3cc2C)c1	23%	-7%	-2%	-5%	-16%	36%[11.4 µM]
O=C1C=CC2=C3c4cc(O)c(O)cc4CC3(O)COC2=C1O (centres undefined)	3%	-7%	-2%	/	?	16µM*
COc1ccc(-c2cccc(COc3cnc4c(ccn4CC(=O)O)c3)c2)c(C)c1	/	/	/	/	45µM*	/
CC(C)c1nnc(NC(=O)CCS(=O)(=O)c2nc(-c3cccs3)cc(C(F)(F)F)n2)s1	14%	0%	-13%	?	0%	35µM*
Cc1cc(C)c2c(N)c(-c3ccc(C#N)cc3)sc2n1	/	/	/	/	4µM*	/
COc1cc2c(cc1OC)CN(CCC(=O)c1ccc(Br)cc1)CC2	-3%[57.1 µM]	-2%	-16%	-8%	?	0.28µM*
COc1ccc(N2C(=O)CC(Sc3n[nH]c(-c4ccccc4)n3)C2=O)cc1 (centres undefined)	5%[57.1 µM]	1%	-5%	1%	0%	2µM*
CNC(=O)[C@@H]1C[C@@H](O)CN1C1CCN(C(=O)c2cc3ccccc3[nH]2)CC1	/	/	/	/	24%	/
